Data published in PubChem BioAssay AID818 (SRMLSC, 2007).
The whole screen tested about 140,000 compounds, of which about 2,100 (1.5%) were called active. The sample as a whole holds a higher share of actives than the screen did. A number with no mark means an inactive call.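 Rule for the calls: active = viability at or under a set limit, the compound median less 4 SD (cut at about 6% in these data); inactive = the rest.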

Experiment: primary screen for growth suppressors in beta-catenin knockout HCT116 cells (colon tumor, human) (AID 818);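 note: 0% = Hyamine 1622 control at 20 µM and 100% = untreated cell control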
Conditions: CellTiter-Glo, 60 h, at 10 µM, hits give low values

| SMILES | viability |
| --- | --- |
| CCN1CCCC1CNc1ncnc2c1[nH]c1ccc(F)cc12 (stereo not drawn) | 82.2% |
| CCN(/N=C/c1ccc(N(C)C)cc1)c1nc2ccccc2[nH]1 | 87.6% |
| CCCCCCc1cc2cc(-c3nnc(-c4ccccc4)o3)c(=O)oc2cc1O | 1.64% (active) |
| COc1cc2c(cc1O)[C@H](Cc1ccc(Oc3cc(C[C@@H]4NCCc5cc(OC)c(O)cc54)ccc3O)cc1)NCC2 | 55% |
| O=C(/C=C/c1ccccc1)c1ccoc1 | 10.1% |
| COC(=O)CN1C(C)=Nc2ccc(Br)cc2C1c1ccccc1 (stereo not drawn) | 0.76% (active) |
| Oc1ccc(Cl)cc1/C=N/c1nc2ccccc2[nH]1 | 89.3% |
| COc1ccc(C)cc1Nc1nc(-c2c(C)[nH]c3ccccc23)cs1 | 89.8% |
| O=C(CCC(=O)c1cccs1)NCc1ccccc1 | 88.8% |
| CCOC(=O)c1cc2c(=O)n3ccccc3nc2n(CC(C)C)c1=NC(=O)c1c(-c2c(F)cccc2Cl)noc1C | 66.4% |
| COc1cccc2cc(C(=O)N3CCN(C(=O)c4ccccc4)CC3)c(=O)oc12 | 100% |
| CCOC(=O)/C(=C\c1ccc([N+](=O)[O-])cc1)C(=O)c1cc(C(C)=O)c(Nc2ccccc2)s1 | 1.71% (active) |
| Cc1ccc2[nH]cc(CCNC(=O)c3ccc([N+](=O)[O-])cc3)c2c1 | 106% |
| Oc1c(Br)cccc1/C=N/Nc1c(F)c(F)c(F)c(F)c1F | 51% |
| COc1ccc(C2Nc3ccccc3C(=O)N2c2ccc(F)cc2)cc1Cn1nnc2ccccc21 (stereo not drawn) | 69.3% |
| CC(C)CC[n+]1ccn(C2=C([O-])c3ccccc3C(=O)/C2=N\S(=O)(=O)c2ccccc2)c1 | 2.01% (active) |
| COc1ccccc1OCc1ccc(C(=O)N2CCN(C)CC2)o1 | 101% |
| Cc1ccc(C(=O)Oc2coc(CSc3nnc(NC(=O)c4cccs4)s3)cc2=O)cc1C | 96.1% |
| Cc1ccc(S(=O)(=O)N(Cc2ccc(Cl)cc2)c2ccccc2C(=O)NCc2cccnc2)cc1 | 81.5% |
| CC1=C(C)CC(C(=O)NNC(=O)c2ccccc2O)C(C(=O)O)C1 (stereo not drawn) | 5.74% (active) |

| SMILES | viability |
| --- | --- |
| COC(C(=O)Nc1ccc(C(C)=O)cc1)c1ccccc1 (stereo not drawn) | 85.5% |
| Cc1ccc(-c2nc3c(cnn3-c3ccccc3)c(=O)o2)cc1 | 95.4% |
| COc1cccc(NC(=O)Cc2ccc(C)cc2)c1 | 99.6% |
| COC(=O)c1sccc1NC(=O)COc1ccc(Cl)cc1 | 68.7% |
| O=C(COC(=O)c1cc([N+](=O)[O-])ccc1NCc1ccccc1)NC1CCCCC1 | 45.6% |
| O=C(NC1CCN(Cc2ccccc2)CC1)c1c(F)cccc1F | 93.9% |
| N#C/C(=C/c1ccc(N2CCCCC2)o1)C(=O)NCCc1c[nH]c2ccccc12 | 90.2% |
| Cn1cc(/C=C/c2nc3ccccc3c(=O)n2-c2cccc([N+](=O)[O-])c2)c2ccccc21 | 66.3% |
| Cc1ccc(-c2nn(-c3ccccc3)cc2/C=N/NC(=O)c2ccc3c(c2)OCO3)cc1 | 36.6% |
| O=[N+]([O-])c1ccc(C=Nc2ccc(Cl)cc2Cl)s1 | 3.51% (active) |
| CC(NC(=O)C(=O)NN=C1CCC(C(C)(C)C)CC1)c1ccccc1 (stereo not drawn) | 98.5% |
| O=C(NCc1ccc(Cl)c(Cl)c1)c1cccnc1 | 92.2% |
| COC(=O)c1c(NC(=O)CN2CCN(S(=O)(=O)c3ccccc3[N+](=O)[O-])CC2)sc2c1CCC(C)C2 (stereo not drawn) | 90.5% |
| CN(CC(=O)Nc1ccc(S(=O)(=O)N2CCCC2)cc1)Cc1ccc(Cl)c(Cl)c1 | 65.4% |
| CC(=O)COc1ccc2c(-c3ccccc3)cc(=O)oc2c1 | 95.5% |
| COc1ccc(-n2c(C)cc(C(=O)CN3C(=O)NC4(CCc5ccccc54)C3=O)c2C)cc1 (stereo not drawn) | 70.1% |
| CCSc1nc(C)nc2c1oc1ccccc12 | 95.4% |
| CCCOc1ccc(C(=O)C(CCC(CNCC)C(=O)c2ccc(OCCC)cc2)CNCC)cc1 (stereo not drawn) | 0.87% (active) |
| CCCCN1C(=O)c2ccc(C(=O)Nc3ccc(S(=O)(=O)N(C)C)cc3)cc2C1=O | 93.3% |
| COCCNc1nc(N)c([N+](=O)[O-])c(NCCO)n1 | 98.5% |

| SMILES | viability |
| --- | --- |
| CN(C)S(=O)(=O)c1cccc(NC(=S)N/N=C/C(=O)c2ccccc2)c1 | 6.06% (active) |
| CCC(=O)/C=C1\Sc2ccccc2N1CC | 89% |
| C/C(=N\Nc1ccc([N+](=O)[O-])cc1)c1ccc(-n2nncc2C(C)(C)C)cc1 | 97.1% |
| CCOC(=O)c1cnc(-n2nc(C)cc2C)nc1-n1nc(C)cc1C | 103% |
| Cc1ccc(C(CC(=O)O)Nc2nc(N3CCCCC3)nc(N3CCCCC3)n2)cc1 (stereo not drawn) | 97.6% |
| Cc1ccccc1OC/C(O)=C(\C#N)c1nc2ccccc2[nH]1 | 78.6% |
| CC(C)CCNC(=O)c1cccnc1Sc1ccccc1 | 96.4% |
| Cc1ccc2[nH]c(=O)c(CC=C(Cl)Cl)c(C)c2c1 | 88.7% |
| O=C(NNc1ccccc1Cl)C(O)(c1cccc(C(F)(F)F)c1)c1cccc(C(F)(F)F)c1 | 3.21% (active) |
| COc1ccc(C2NC(=S)NC3=C2CCc2ccccc23)cc1OC (stereo not drawn) | 81.8% |
| CC(=O)Nc1ccc(SCC(=O)Nc2ccccc2Oc2ccccc2)cc1 | 86.2% |
| O=c1c2sccc2nc(SCc2cc(=O)n3ccccc3n2)n1-c1ccc(Br)cc1 | 59.1% |
| O=C1NC(=Nc2ccc(Cl)cc2)SC1Cc1cccc(Cl)c1Cl (stereo not drawn) | 101% |
| Cc1ccc(/C=N/NC(=O)C2=NNC(c3ccccc3)(c3ccccc3)C2)c(O)c1 | 4.68% (active) |
| NS(=O)(=O)c1ccc(NC(=O)COC(=O)C2(c3ccc(F)cc3)CCCC2)cc1 | 82.7% |
| O=C(/C=C/c1ccc(Cl)cc1Cl)NCc1ccco1 | 102% |
| Cc1cccc(NC(=O)c2sc(-c3ccccc3)nc2-c2ccc([N+](=O)[O-])cc2)c1 | 80.5% |
| Fc1ccccc1/C=C1\CCCC2=C1Nc1ncnn1C2c1ccccc1F (stereo not drawn) | 4.91% (active) |
